Screens as filed in PubChem BioAssay.
LDHA block: inhibitors of human lactate dehydrogenase A | purified LDHA, NADH/diaphorase-resazurin fluorescence; hits give low values | activity change, % (values are at about 110 or 230 µM) | hit rate 0.15% among 480,000 | AID 1347041; in the data active = activity change below about -30%; inconclusive = mostly about -25% to -30%;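 note: plate controls were DMSO wells for no effect and wells without enzyme for full effect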
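Resorufin fluorescence (ex540/em590), read at 0 and 20 min after diaphorase/resazurin addition, reports the NADH left after a 5 min room-temperature reaction of 2 nM human LDH5 with 0.06 mM NADH and 0.2 mM pyruvate.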
RORg inh: blocks mouse ROR gamma transcriptional activity; P51450; Drosophila S2 Gal4-RORgamma UAS-luciferase reporter, 20 h; Potency, µM (highest dose often 53.6 µM), inactives show at the top dose activity change, negative = inhibition, hits mostly inhibitors; hit rate 5.4% among 310,000; AID 2551; note: potency is the fitted concentration of half-maximal effect; nearly all actives have a fitted effect of over 60% in size
Target sequence (P51450 whole entry, looked up, the tested form may be a part): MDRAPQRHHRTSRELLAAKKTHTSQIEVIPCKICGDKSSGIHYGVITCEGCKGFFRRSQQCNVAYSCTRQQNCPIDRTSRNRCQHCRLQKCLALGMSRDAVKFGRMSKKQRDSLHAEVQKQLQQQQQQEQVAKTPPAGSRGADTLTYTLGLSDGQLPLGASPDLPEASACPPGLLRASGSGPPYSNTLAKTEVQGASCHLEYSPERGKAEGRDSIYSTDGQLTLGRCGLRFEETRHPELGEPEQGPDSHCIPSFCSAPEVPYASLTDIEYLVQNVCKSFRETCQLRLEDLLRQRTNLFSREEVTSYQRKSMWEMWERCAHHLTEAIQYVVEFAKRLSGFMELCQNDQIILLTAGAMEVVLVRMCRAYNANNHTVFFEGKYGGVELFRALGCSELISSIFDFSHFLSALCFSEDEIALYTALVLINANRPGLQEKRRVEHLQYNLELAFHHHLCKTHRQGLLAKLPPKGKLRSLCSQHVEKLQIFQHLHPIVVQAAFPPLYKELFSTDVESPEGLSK
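Stable Schneider cell line, Gal4 DNA-binding domain fused to ROR gamma, UAS-luciferase. Cmpd 1 hr RT → CuSO4 700 uM final → 20 hr RT → luciferase reagent 10 min → luminescence.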
VP16 counter: Gal4-VP16 reporter inhibition counter-screen | Drosophila S2 Gal4-VP16 UAS-luciferase, luminescence, 20 h | Potency, µM (series often up to 53.6 µM), without a hit: at the highest dose activity, negative = inhibition, usual class: inhibitors | hit rate 3.5% among 310,000 | AID 2546;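 note: Gal4-VP16 expression switched on by copper sulfate through the metallothionein promoter; potency is the fitted concentration of half-maximal effect; nearly all actives have a fitted effect of over 50% in size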
TDP1 cell CPT: DT40-hTDP1 cell growth loss with CPT; chicken DT40 Tdp1-/-;hTDP1 cells + 20 nM CPT, ATP luminescence, 48 h; Potency, µM (titrated, usually from 46.2 µM), without a hit: top-dose activity change, negative = growth inhibition, usual class: inhibitors; hit rate 12% among 420,000; AID 686979; note: potency is the fitted concentration of half-maximal effect; nearly all actives have a fitted effect of over 55% in size
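Cell growth measured by CellTiter-Glo luminescence after a minimum 48 h, 37 C compound exposure with 20 nM CPT in Tdp1-knockout DT40 cells stably expressing hTDP1, seeded 400/well; qHTS titration format.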
IL1B secr inh: inhibitors of inflammasome signaling (IL-1 beta secretion) | THP-1 LPS/ATP IL-1B secretion, AlphaLISA, 16 h; hits give low values | activity change, % at 57.5 µM | hit rate 4.7% among 360,000; in the data active = activity change below about -50%; inconclusive = mostly about -30% to -49%
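THP-1 cells pretreated 1 hr with compounds (up to 57.5 uM final), then stimulated with LPS (250 ng/mL final) plus ATP (1.25 mM final); secreted IL-1B measured by AlphaLISA after 16 hr, decreased signal indicating inhibition.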
TDP1 cell noCPT: qHTS for Inhibitors of human tyrosyl-DNA phosphodiesterase 1 (TDP1): qHTS in cells in absence of CPT; DT40 Tdp1-/- hTDP1 cells, no CPT, ATP luminescence, 48 h; Potency, µM (highest dose often 46.2 µM), for inactives: at the highest dose activity change, negative = growth inhibition, most hits filed as inhibitors; hit rate 15% among 420,000; AID 686978, 2013; note: potency is the fitted concentration of half-maximal effect; nearly all actives have a fitted effect of over 55% in size
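Growth of hTDP1-complemented DT40 Tdp1-knockout cells is measured by ATP luminescence after at least 48 hr compound exposure at 37 °C, with DMSO substituting for the 20 nM CPT used in the parallel screen.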
Numbers without * were called inactive; ? = inconclusive; · = no result given; ! = not active in a repeat; [ ] = dose if it differs, or a comment. Only some compounds are listed: those with a hit (about 18% of all), similar ones and a draw of the others. Unless noted, calls come from the whole dose curve; as a rule, active = well fitted curve in the direction sought with a large enough effect; inconclusive = small, poorly fitted or top-dose-only effect, or another doubt; inactive = no such curve, though single readings can be large; an effect the other way counts as inactive or inconclusive. Unless noted, % is set by controls: 0 for no effect and ±100 for the full control effect.

SMILES	LDHA block	RORg inh	VP16 counter	TDP1 cell CPT	IL1B secr inh	TDP1 cell noCPT
O=C(c1cc(F)cc(F)c1)N1CCC(CCc2ccc(O)cc2)CC1	-17.5	·	·	·	·	·
CC1CCCCN1CCCNC(=O)c1[nH]c2ccccc2c1Sc1ccc(Cl)cc1 (stereo not drawn)	2.6	·	·	10.3µM*	·	13µM*
Cc1cc(Br)ccc1SCC(=O)OCC(O)=C(C#N)c1nc2ccccc2[nH]1	-4.2	·	·	4.61µM*	-102.0*	4.61µM*
Cc1nn(CC(=O)c2cc(C)n(C3CC3)c2C)c(=O)c(C#N)c1C	6.7	·	·	·	·	·
Cc1cc(C)n(-c2nnc(C)c(=O)[nH]2)n1	8.4	15.8µM*	-10.4%	-4.5%	16.3	-3.8%
CCN(CCc1ccccc1)c1ccc2c(c1)C1CC2CCN1C(=O)OCc1ccccc1 (stereo not drawn)	-4.0	·	·	?	14.7	?
N#Cc1ccc(Oc2ccc(-c3cnc4ccccc4n3)cc2)cc1C#N	-4.0	1.0%	-12.5%	?	9.3	?
COc1cc(NS(=O)(=O)c2ccc(NC(=O)c3ccc(OC)c(Br)c3)cc2)nc(OC)n1	-49.8*	·	·	5.2%	·	-10.5%
Cc1cc([N+](=O)[O-])cc2c1NC(=O)C2(O)N1CCOCC1 (stereo not drawn)	9.1	11.2µM*	?	?	0.0	-19.0%
CCOc1cc(C(=O)Nc2ccc(N3CCN(C(C)=O)CC3)cc2)cc(OCC)c1OCC	0.8	13.1%[1.91 µM]	6.9%	-6.6%	14.5	-2.0%
O=C(NCCc1ccccc1)c1cc(-c2ccccn2)nc2ccccc12	-11.7	·	·	·	·	·
COc1ccc(S(=O)(=O)c2cn(CC(=O)Nc3cccc(Cl)c3)c3ccc(C)cc3c2=O)cc1	3.5	·	·	·	·	·
N#Cc1c[nH]n2c(NC3CCCCC3)c(-c3cccc(Cl)c3)nc12	1.2	·	·	?	·	?
Cc1ccc(-n2c(C)cc(/C=N/NC(=O)CN(c3ccc(C)cc3C)S(C)(=O)=O)c2C)cc1	-2.7	?	-20.7%	?	?	20.6µM*
COC(=O)C1=C(C)NC(=O)C1(NC(=O)c1cccc(C)c1)C(F)(F)F (stereo not drawn)	10.4	·	·	·	·	·
CCN(CC(=O)Nc1cccc(C(C)=O)c1)S(=O)(=O)c1ccc(OC)cc1	-0.8	-28.6%	6.0%	1.6%	3.9	?
CCOC(=O)C(=C1Nc2ccccc2N1)n1c(-c2ccco2)nc2ccccc21	22.8	·	·	7.31µM*	3.3	?
COc1cccc(/C=N/NC(=O)C(=O)NCc2cccnc2)c1OC	-5.2	8.5%	1.3%	17.0%	0.0	9.6%
NNc1ccc2c(C(F)(F)F)cc(C(F)(F)F)nc2n1	7.6	12.6µM*	1.2%	?	15.9	?
COc1ccc(-c2nc3cc(C)ccc3cc2CN(C(=O)c2ccco2)C2CC2)cc1OC	·	·	·	-6.5%[9.04 µM]	·	?
O=C(CN1C2CCCC1CC(NC(=O)C1CCCCC1)C2)NCc1ccc(F)cc1 (stereo not drawn)	-3.4	39.0%	?	?	-0.1	16.4µM*
Cc1nc2c(-c3ccccc3)c(C)nn2c(C)c1CCC(=O)NCc1ccccc1	-3.6	·	·	-21.2%	·	?
Cc1ccc2nc(NC(=O)CCn3c(=O)n(C)c4ccccc43)sc2c1	2.0	·	·	·	·	·
Cc1ccc(NC(=O)CSc2nc3ccc(NC(=O)c4cccs4)cc3s2)cc1	-6.8	·	·	-25.9%	·	?
N#Cc1c(SCC(=O)NCCc2ccccc2)nc(N2CCOCC2)c2c1CCCC2	-30.8*	·	·	·	·	·
SMILES	LDHA block	RORg inh	VP16 counter	TDP1 cell CPT	IL1B secr inh	TDP1 cell noCPT
O=C(Nc1ccccc1)c1nnc(C(=O)N2CCC(CC(=O)N3CCCCCC3)CC2)s1	3.3	·	·	·	·	·
CCC(C)Nc1nc(N)c([N+](=O)[O-])c(NC2CCCCC2)n1 (stereo not drawn)	-2.6	16.8%	5.5%	?	23.5	?
O=C(Nc1cc(F)cc(F)c1)c1ccc(NCCc2ccccc2)c([N+](=O)[O-])c1	-5.3	-20.1%	-29.5%	6.1%	1.2	-0.2%
CCC(=O)NC(=S)Nc1cccc(C(C)=O)c1	-2.7	11.2µM*	13.5%	-13.6%	-20.4	?
COc1ccc(NS(=O)(=O)c2cc3[nH]c(=O)c(=O)[nH]c3cc2C)cc1	-0.7	·	·	·	·	·
CCOC(=O)c1cnn(CC2CCCCC2)c1N	-5.2	3.0%	4.5%	?	0.0	?
O=C(C1CC1)N1CCc2cc(S(=O)(=O)NCC3COc4ccccc4O3)ccc21 (stereo not drawn)	2.5	?	-25.3%	?	-8.1	14.6µM*
COc1ccc(-c2csc(Nc3ccc(S(=O)(=O)Nc4cc(OC)nc(OC)n4)cc3)n2)cc1	-11.3	?	?	1.1%	-75.2*	-3.2%
O=c1c2cc(F)ccc2[nH]c(=S)n1CCCN1CCOCC1	-8.3	11.2µM*	?	-5.1%	-9.2	16.6%
CCOc1ccc(C(=O)C(CN2CCOCC2)c2ccccc2)cc1 (stereo not drawn)	-1.5	?	?	3.26µM*	-95.0*	3.26µM*
Cc1cc(/C=C(/C#N)C(N)=O)c(C)cc1/C=C(/C#N)C(N)=O	-0.3	·	·	·	·	·
Cc1cc(C)c(NC(=O)CSc2nc(=O)[nH]c3c2CCCC3)c(C)c1	-2.9	·	·	?	·	23.1µM*
Nc1nc(NCCO)nc(N2CCCCCC2)c1[N+](=O)[O-]	-3.6	12.9%	1.5%	-5.5%	-16.8	-4.0%
COc1cc(NC(=O)c2c(F)c(F)c(OC)c(F)c2F)ccc1NC(=O)c1cccs1	-1.2	15.3%	0.3%	20.6µM*	0.0	18.4µM*
O=C(c1cc(=O)[nH]c2ccccc12)N(Cc1nnc(-c2ccccc2Cl)o1)C1CC1	2.2	·	·	13µM*	-8.3	?
Cc1cc(C)n(-c2nnc(C)n2N)n1	-2.4	-1.1%	3.9%	14.9%	-6.9	3.2%
CCSC(=O)N=Nc1ccc(O)cc1	31.1	·	·	14.6µM*	0.0	11.6µM*
CCN(CC)c1ccc(NC(=S)Nc2cccc(C)c2)cc1	75.4	·	·	·	·	·
CC1(C)CC(=O)C(C2C3=C(CC(C)(C)CC3=O)Oc3ccc4ccccc4c32)C(=O)C1 (stereo not drawn)	1.9	42.0%	6.1%	7.0%	-71.6*	?
COc1ccc(NS(=O)(=O)c2cc(C)ccc2C)cc1	0.8	-29.1%	-11.4%	20.6µM*	28.5	16.4µM*
CC(=O)Nc1ccc(S(=O)(=O)NNc2cccc(C)c2)cc1	34.5	-31.4%	-3.1%	23.1µM*	12.3	?
Nc1ccn(C2OC(CO)C(O)C2O)c(=O)n1 (stereo not drawn)	·	-30.6%	-21.0%	0.0164µM*!	·	0.0116µM*!
